Assay [1] can be described thus: liver-stage malaria parasite growth inhibition, primary screen, cell-based, HepG2, luciferase luminescence, HepG2 viability (AID 624349; in the data active = parasite load remaining mostly below about 12%, no sharp cut-off; inactive = mostly above about 10%;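 note: 100% = mean of DMSO negative control wells on the same plate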). The following applies: P. berghei liver stage in HepG2, luciferase luminescence, concentration not given here; parasite load remaining: stronger effect = lower value; viability: measured here: HepG2 viability without parasites.
Assay [2] deals with Neuropilin-2 / VEGF-C interaction (human). Nature of the assay: inhibitors of NRP2–VEGF-C binding, biochemical, microplate binding format, z-score (AID 743281). Conditions: microplate NRP2/VEGF-C binding assay; stronger effect = lower value.
Assay [3] relates to Aerobactin synthetase IucA (Klebsiella pneumoniae). Put plainly: IucA aerobactin synthetase inhibitors, biochemical, Tocris library, absorbance (AID 1345561).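 Note: 100% = enzyme without compound and 0% = no enzyme.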 Conditions: purified IucA enzyme assay, absorbance (OD) read-out; stronger effect = lower value;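 tested at 8 µM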.
Assay [4] can be described thus: growth inhibition of DIPG glioma cells, dose response, cell-based, SU-DIPG-XIII, MIPE5.0, CellTiter-Glo, qHTS (AID 1347064; cut-off not given, nearly all actives have AC50 up to about 23 µM;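 for AC50: cells exposed to compound for 48 hours before the viability read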). The following applies: SU-DIPG-XIII viability, CellTiter-Glo ATP luminescence. Background: Cellular ATP, detected with luciferase, serves as a proxy for viable cell number.
A short description of assay [5]: viability loss in pontine glioma line – cell-based, SU-DIPG-XXV, MIPE5.0, CellTiter-Glo, qHTS, dose response (AID 1347065; cut-off not given, nearly all actives have AC50 up to about 26 µM;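 note: cells exposed to compound for 48 hours before ATP readout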). The following applies: CellTiter-Glo ATP luminescence.
A short description of assay [6]: modifiers of HSF1 nuclear foci, imaging, Selleck Cancer Library (AID 1347162; in the data active = plate-normalised HSF1 focus index below about 0.46). The following applies: human cells, at 10 µM; SSMD: measured here: HSF1 foci SSMD mean; cell count: measured here: cell number; plate-normalised HSF1 focus index: stronger effect = lower value.
Assay [7] is described as follows: antimalarial activity against Dd2 strain (AID 2302;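 active = growth inhibition above 50% at the single 2 µM test dose, taken to imply half-maximal potency below 2 µM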;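 note: 0% = DMSO untreated growth and 100% = chloroquine plus artemisinin killed control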). The following applies: P. falciparum Dd2 in RBCs, LDH growth readout, 72 h; at 2 µM; stronger effect = higher value.
Assay [8] addresses L-lactate dehydrogenase (Plasmodium falciparum (isolate CDC / Honduras)) (UniProt Q27743). Nature of the assay: PfLDH activity inhibition – cell lysate, 3D7 strain, counter-screen for P. falciparum growth inhibition project (AID 2304).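 Note: 0% = vehicle and 100% = reference inhibitor.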 The following applies: P. falciparum 3D7 crude extract, LDH APAD/NBT absorbance; at 2 µM; stronger effect = higher value.
Assay [9] can be described thus: inhibition of 3D7 malaria parasite growth – strain 3D7 (AID 2306).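 Note: 0% = DMSO wells and 100% = chloroquine plus artemisinin control wells.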 The following applies: P. falciparum 3D7 erythrocytic growth, LDH absorbance, 72 h; at 2 µM; stronger effect = higher value.
Assay [10] addresses Calcium-dependent protein kinase 1 (Plasmodium falciparum (isolate 3D7)) (UniProt P62344). Nature of the assay: PfCDPK1 kinase inhibitors, biochemical, TCAMS library (AID 1159585; cut-off not given, nearly all actives have IC50 up to about 0.98 µM;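 note: inhibitors leave more ATP so luminescence rises with inhibition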). The following applies: recombinant PfCDPK1, Kinase-Glo ATP depletion luminescence. On the technique in general: In Kinase-Glo more light means more ATP remaining.
Assay [11] has as its target Plasmodium falciparum protein kinase 6 (PK6, PF3D7_1337100) (UniProt Q8IDW1). Nature of the assay: PfPK6 kinase inhibitors, biochemical, TCAMS library (AID 1159586). The following applies: recombinant PfPK6, Kinase-Glo ATP depletion luminescence.
The target in assay [12] is Protein kinase 7 (PK7), Plasmodium falciparum 3D7 (PF3D7_0213400) (UniProt Q7YTF7). Nature of the assay: inhibition of Plasmodium PK7 catalytic activity – biochemical, TCAMS antimalarial set, Kinase-Glo luminescence (AID 1159587). The following applies: recombinant PfPK7, Kinase-Glo ATP depletion luminescence.
The target in assay [13] is Calcium-dependent protein kinase 4 (Plasmodium falciparum (isolate 3D7)) (UniProt Q8IBS5). Nature of the assay: PfCDPK4 kinase inhibitors, biochemical, TCAMS library (AID 1159588; cut-off not given, nearly all actives have IC50 up to about 0.91 µM). Conditions: recombinant PfCDPK4, Kinase-Glo ATP depletion luminescence.
Assay [14] concerns the target ATP-dependent translocase ABCB1 (Homo sapiens) (UniProt P08183). Put plainly: MDR1 (ABCB1) efflux transporter inhibition, cell-based (AID 377; in the data active = fluorescence slope change above about 50%). Conditions: MDR1-expressing cells, fluorescent substrate accumulation slope; stronger effect = higher value; concentration not given here.
The nature of assay [15]: CRL2098 osteosarcoma cell growth inhibition, synergistic combos for chromothripsis tumors, BGB or cisplatin IC20 combos (AID 1671454; in the data active = inhibition above about 80%;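 note: cells exposed for 96 h before readout; 0% = vehicle DMSO and 100% = killing by high DMSO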). The following applies: CRL2098 osteosarcoma cells, drug combinations, stronger effect = higher value.
The nature of assay [16]: HD-MB03 medulloblastoma cell growth inhibition, synergistic combos for chromothripsis tumors, BGB or cisplatin IC20 combos (AID 1671455; in the data active = inhibition above about 83%;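 note: 0% = vehicle DMSO and 100% = high DMSO as cytotoxic control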). The following applies: HD-MB03 medulloblastoma cells, stronger effect = higher value.
The nature of assay [17]: UWB1.289 ovarian carcinoma cell growth inhibition, synergistic combos for chromothripsis tumors, BGB or cisplatin combos (AID 1671456; in the data active = inhibition above about 80%;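 note: cells exposed to compound for four days; 0% = vehicle DMSO and 100% = killing by high DMSO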). Conditions: UWB1.289 ovarian carcinoma cells, stronger effect = higher value.
Assay [18] in a line: LFS_MB_2R medulloblastoma cell growth inhibition, synergistic combos for chromothripsis tumors, cisplatin combos (AID 1671457; in the data active = inhibition above about 80%;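 note: cells exposed to compound for four days before readout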). Conditions: LFS_MB_2R medulloblastoma cells, stronger effect = higher value.
Assay [19] is described as follows: UWB1.289_BRCA1 ovarian cancer growth, cell-based, BGB or cisplatin combinations (AID 1671459; in the data active = inhibition above about 80%). Conditions: UWB1.289 BRCA1 ovarian carcinoma, drug combinations, stronger effect = higher value.
Assay [20] in a line: human astrocyte viability loss, single and combined drugs, cytotoxicity control for chromothriptic childhood tumor combination screen, cell-based, BGB or cisplatin IC20 combos (AID 1671460; in the data active = inhibition above about 80%;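 note: cells exposed to compounds for 96 hours before viability readout; 0% = vehicle and 100% = killing control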). The following applies: Human astrocytes, drug combinations, stronger effect = higher value.

Consider ten compounds from PubChem BioAssay.

Where “and” joins values, the source holds several entries; their conditions need not be identical. Identical values can stand only once. Records with an inconclusive call do not appear. For part of these data: Results with a measured potency or affinity are listed apart. Calls of active or inactive are those of the source. Unless noted, the rule behind the calls is not given here.

Chain of L-lactate dehydrogenase (Plasmodium falciparum (isolate CDC / Honduras)) (Q27743 whole entry, looked up): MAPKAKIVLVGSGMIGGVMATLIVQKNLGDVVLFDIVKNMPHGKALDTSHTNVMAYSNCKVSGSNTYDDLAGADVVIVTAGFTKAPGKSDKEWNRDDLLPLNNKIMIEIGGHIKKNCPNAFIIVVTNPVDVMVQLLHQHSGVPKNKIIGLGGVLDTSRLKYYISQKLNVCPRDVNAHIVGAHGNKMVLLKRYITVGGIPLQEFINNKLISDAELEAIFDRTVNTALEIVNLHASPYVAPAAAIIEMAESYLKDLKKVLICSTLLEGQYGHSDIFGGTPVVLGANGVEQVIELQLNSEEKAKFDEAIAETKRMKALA
Chain of Protein kinase 7 (PK7), Plasmodium falciparum 3D7 (PF3D7_0213400) (Q7YTF7 1-343): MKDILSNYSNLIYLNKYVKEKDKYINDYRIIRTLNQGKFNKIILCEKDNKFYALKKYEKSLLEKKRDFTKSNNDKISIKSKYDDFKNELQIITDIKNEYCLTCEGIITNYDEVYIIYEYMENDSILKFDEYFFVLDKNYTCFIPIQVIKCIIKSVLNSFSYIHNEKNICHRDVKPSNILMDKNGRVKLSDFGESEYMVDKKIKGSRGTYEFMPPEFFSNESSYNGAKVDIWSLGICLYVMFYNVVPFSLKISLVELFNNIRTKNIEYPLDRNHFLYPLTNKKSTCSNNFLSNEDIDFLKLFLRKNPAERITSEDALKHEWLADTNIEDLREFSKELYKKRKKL
Chain of Calcium-dependent protein kinase 4 (Plasmodium falciparum (isolate 3D7)) (Q8IBS5 whole entry, looked up): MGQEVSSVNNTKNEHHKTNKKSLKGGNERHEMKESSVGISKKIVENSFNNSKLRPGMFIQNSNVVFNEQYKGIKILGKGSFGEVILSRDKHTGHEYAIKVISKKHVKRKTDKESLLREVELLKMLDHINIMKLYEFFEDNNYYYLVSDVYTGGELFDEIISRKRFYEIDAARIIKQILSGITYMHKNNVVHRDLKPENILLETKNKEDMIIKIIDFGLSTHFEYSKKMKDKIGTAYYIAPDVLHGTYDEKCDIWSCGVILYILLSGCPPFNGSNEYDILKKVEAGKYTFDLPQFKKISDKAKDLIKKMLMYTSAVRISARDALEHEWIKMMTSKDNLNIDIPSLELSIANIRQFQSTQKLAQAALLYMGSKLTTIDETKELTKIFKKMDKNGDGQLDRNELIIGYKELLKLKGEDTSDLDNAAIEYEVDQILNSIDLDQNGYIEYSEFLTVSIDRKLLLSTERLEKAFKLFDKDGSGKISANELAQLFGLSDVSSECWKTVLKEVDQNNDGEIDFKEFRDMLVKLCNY
Chain of Plasmodium falciparum protein kinase 6 (PK6, PF3D7_1337100) (Q8IDW1 1-305): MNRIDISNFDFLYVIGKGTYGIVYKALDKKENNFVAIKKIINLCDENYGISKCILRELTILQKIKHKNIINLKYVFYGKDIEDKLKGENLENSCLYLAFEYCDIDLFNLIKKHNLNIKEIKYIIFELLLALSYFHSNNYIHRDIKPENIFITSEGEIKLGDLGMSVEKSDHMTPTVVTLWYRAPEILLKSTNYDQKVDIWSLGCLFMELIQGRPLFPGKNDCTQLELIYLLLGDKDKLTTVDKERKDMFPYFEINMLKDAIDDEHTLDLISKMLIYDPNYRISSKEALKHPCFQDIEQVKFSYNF
Chain of Calcium-dependent protein kinase 1 (Plasmodium falciparum (isolate 3D7)) (P62344 whole entry, looked up): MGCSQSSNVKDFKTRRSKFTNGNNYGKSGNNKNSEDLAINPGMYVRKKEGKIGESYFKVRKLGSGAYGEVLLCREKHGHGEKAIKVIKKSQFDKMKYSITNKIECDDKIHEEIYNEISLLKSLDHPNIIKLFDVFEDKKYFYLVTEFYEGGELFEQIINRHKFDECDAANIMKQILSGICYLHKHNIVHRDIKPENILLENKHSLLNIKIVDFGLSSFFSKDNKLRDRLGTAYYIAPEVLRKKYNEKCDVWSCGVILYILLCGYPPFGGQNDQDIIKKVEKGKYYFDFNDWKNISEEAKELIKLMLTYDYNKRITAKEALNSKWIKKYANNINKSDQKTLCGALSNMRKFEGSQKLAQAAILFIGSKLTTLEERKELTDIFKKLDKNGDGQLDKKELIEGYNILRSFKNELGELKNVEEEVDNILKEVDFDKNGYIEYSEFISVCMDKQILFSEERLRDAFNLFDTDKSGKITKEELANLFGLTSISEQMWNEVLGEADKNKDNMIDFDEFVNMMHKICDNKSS
Chain of ATP-dependent translocase ABCB1 (Homo sapiens) (P08183 whole entry, looked up): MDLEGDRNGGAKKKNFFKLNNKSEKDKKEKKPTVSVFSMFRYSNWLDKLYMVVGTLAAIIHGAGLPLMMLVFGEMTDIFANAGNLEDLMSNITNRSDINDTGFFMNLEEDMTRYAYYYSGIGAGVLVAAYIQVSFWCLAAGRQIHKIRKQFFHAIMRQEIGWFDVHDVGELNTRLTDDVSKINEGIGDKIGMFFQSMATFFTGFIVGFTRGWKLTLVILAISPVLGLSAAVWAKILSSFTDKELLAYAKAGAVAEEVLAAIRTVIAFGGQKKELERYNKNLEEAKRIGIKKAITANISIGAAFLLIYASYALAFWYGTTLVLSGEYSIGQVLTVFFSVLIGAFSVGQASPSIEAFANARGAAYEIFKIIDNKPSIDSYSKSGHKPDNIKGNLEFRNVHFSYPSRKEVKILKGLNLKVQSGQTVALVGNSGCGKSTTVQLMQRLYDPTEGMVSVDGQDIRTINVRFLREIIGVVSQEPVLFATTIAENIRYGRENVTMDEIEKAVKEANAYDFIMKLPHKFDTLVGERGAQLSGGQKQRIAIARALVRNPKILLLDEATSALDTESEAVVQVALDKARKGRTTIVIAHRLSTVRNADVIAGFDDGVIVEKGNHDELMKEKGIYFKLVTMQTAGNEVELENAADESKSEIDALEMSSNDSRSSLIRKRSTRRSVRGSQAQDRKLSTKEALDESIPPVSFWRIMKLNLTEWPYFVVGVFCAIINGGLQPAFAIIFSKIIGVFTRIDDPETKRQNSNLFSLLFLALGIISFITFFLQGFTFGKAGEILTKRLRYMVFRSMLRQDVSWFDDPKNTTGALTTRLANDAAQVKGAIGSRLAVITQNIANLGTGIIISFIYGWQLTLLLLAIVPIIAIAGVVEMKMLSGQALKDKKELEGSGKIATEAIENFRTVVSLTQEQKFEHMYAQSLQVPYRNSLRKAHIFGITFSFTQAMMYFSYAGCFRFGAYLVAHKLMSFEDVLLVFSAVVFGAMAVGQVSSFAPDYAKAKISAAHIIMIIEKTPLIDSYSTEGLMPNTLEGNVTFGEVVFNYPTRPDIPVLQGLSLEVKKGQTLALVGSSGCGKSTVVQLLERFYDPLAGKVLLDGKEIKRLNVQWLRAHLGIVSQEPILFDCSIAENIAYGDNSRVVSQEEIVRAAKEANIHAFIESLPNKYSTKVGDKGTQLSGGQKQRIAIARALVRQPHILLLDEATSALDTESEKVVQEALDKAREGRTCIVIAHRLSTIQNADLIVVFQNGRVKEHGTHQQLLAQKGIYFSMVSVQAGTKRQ

Turning to `CCOC(=O)[C@H](CCc1ccccc1)N[C@H]1CCc2ccccc2N(CC(=O)O)C1=O`, in [1], the parasite load remaining was 126% (inactive) and 36.1% (inactive) and 94.6% (inactive); the viability (usually a read-out of living cells in per cent, often relative to untreated cells) was 90.1% and 91.8% and 66.1%. In assay [2], the z-score is -0.908 (inactive). For the same compound, in [3], the remaining activity (as a rule, the signal under treatment as a percentage of the control signal) was 104% (inactive). Also, the call in assay [4] was inactive. In addition, the result in [5] was inactive.

Consider `CC1=C(CC(=O)O)c2cc(F)ccc2/C1=C\c1ccc(S(C)=O)cc1` (centres undefined), for which the remaining activity in assay [3] is 115% (inactive). Besides, the compound was called inactive in [5].

Turning to `CCC(C)(C)C(=O)O[C@H]1C[C@@H](C)C=C2C=C[C@H](C)[C@H](CC[C@@H]3C[C@@H](O)CC(=O)O3)[C@H]21`, the remaining activity in assay [3] is 114% (inactive). In [6], the SSMD is 1.41, the cell count is 7420 and the plate-normalised HSF1 focus index is 1.09 (inactive).

`NC12CC3CC(CC(C3)C1)C2`: the growth inhibition was -1% (inactive) in assay [7] and 98% (active) in assay [9]. Also, in assay [8], the inhibition (in general, the change of the read-out against control, counted positive when it falls) is -7% (inactive). The outcome in assay [10], in assay [11], in assay [12], in assay [13] and in [4] was inactive.

Turning to `CCC1(c2ccccc2)C(=O)NCNC1=O`, in assay [3], the remaining activity is 91.8% (inactive). Also, the result in [4] and in assay [5] was inactive.

Regarding `CC(C)NCC(O)c1ccc(O)c(O)c1` (centres undefined), in assay [3], the remaining activity was 108% (inactive). Besides, the result in assay [4] and in [5] was inactive.

As to `CN(C)CCCN1c2ccccc2CCc2ccc(Cl)cc21`, the fluorescence slope change in assay [14] was 179% (active). For the same compound, the remaining activity in assay [3] is 96.8% (inactive). The call in [4] was inactive.

Turning to `O=C1CCC(N2C(=O)c3ccccc3C2=O)C(=O)N1` (centres undefined), the fluorescence slope change in [14] was 58.2% (active). For the same compound, the remaining activity in assay [3] was 108% (inactive).

Consider `CCN(CC)CCCC(C)Nc1c2ccc(Cl)cc2nc2ccc(OC)cc12` (centres undefined), for which the fluorescence slope change in assay [14] is 75.1% (active). The growth inhibition in assay [7] and in [9] was 101% (active) each time. The inhibition in assay [8] is 0% (inactive); in [15] (at 0.5 µM) it was -21.4% (inactive); in [15] (measured here: combination with BGB at IC20, at 0.5 µM), -24.3%; in [15] (measured here: combination with cisplatin at IC20, at 0.5 µM), -28%; in [16] (at 0.5 µM), 0.06% (inactive); in assay [16] (measured here: combo with BGB at IC20, at 0.5 µM), 19%. Also, the inhibition in assay [16] (measured here: combo with cisplatin at IC20, at 0.5 µM) was -11.8%; in assay [17] (at 0.5 µM) it was 5.88% (inactive); in assay [17] (measured here: inhibition with BGB combination, at 0.05 µM), -7.63%; in assay [17] (measured here: inhibition with cisplatin combination, at 0.05 µM), -3.99%; in assay [18] (at 0.5 µM), 2.36% (inactive); in assay [18] (measured here: combination with cisplatin, at 0.5 µM) it was 15%. The inhibition in assay [18] (measured here: combination with cisplatin, at 5 µM) is 96.1%; in assay [19] (BGB combination, concentration series, at 5 µM), 103%; in assay [19] (at 0.5 µM), 1.64% (inactive); in assay [19] (cisplatin combination, concentration series, at 5 µM), 117%; in assay [20] (at 0.5 µM), -27.9% (inactive); in [20] (measured here: combo with BGB IC20, at 0.5 µM), -30.9%. Further, in assay [20] (measured here: combo with cisplatin IC20, at 0.5 µM), the inhibition is -37.3%. Besides, the outcome in assay [10], in assay [11], in assay [12] and in [13] was inactive. The AC50 (as a rule, the midpoint of the concentration-response curve, whichever way the signal moves) in [4] is 8.33 µM (active); in assay [5], 11.8 µM (active).

On to `CCN(CC)CCCC(C)Nc1ccnc2cc(Cl)ccc12` (centres undefined), for which, in [14], the fluorescence slope change is -4.1% (inactive). The growth inhibition in [7] was 96% (active); in [9], 100% (active). For the same compound, in [8], the inhibition was -1% (inactive). Further, the outcome in [10], in assay [11], in assay [12], in assay [13], in assay [4] and in [5] was inactive.
